Data taken from the supplement of paper PMC11732987, “Enantioselective OTUD7B fragment discovery through chemoproteomics screening and high-throughput optimisation” (Communications Chemistry, 2025).

Columns and labels:
Experiment in all cases: log2 ratio of Biotin-Ahx-Ub-VS probe labelling (fragment/DMSO); higher = less target engagement (more negative = stronger competition), active = hit call of the paper (q ≤ 0.05, log2 ratio ≤ -1)
Settings in all cases: compound concentration: 200 uM; treatment time: 3 h
[1] = molecular target: T1, ALG13 (UniProt Q9NP73)
T1 sequence (whole entry): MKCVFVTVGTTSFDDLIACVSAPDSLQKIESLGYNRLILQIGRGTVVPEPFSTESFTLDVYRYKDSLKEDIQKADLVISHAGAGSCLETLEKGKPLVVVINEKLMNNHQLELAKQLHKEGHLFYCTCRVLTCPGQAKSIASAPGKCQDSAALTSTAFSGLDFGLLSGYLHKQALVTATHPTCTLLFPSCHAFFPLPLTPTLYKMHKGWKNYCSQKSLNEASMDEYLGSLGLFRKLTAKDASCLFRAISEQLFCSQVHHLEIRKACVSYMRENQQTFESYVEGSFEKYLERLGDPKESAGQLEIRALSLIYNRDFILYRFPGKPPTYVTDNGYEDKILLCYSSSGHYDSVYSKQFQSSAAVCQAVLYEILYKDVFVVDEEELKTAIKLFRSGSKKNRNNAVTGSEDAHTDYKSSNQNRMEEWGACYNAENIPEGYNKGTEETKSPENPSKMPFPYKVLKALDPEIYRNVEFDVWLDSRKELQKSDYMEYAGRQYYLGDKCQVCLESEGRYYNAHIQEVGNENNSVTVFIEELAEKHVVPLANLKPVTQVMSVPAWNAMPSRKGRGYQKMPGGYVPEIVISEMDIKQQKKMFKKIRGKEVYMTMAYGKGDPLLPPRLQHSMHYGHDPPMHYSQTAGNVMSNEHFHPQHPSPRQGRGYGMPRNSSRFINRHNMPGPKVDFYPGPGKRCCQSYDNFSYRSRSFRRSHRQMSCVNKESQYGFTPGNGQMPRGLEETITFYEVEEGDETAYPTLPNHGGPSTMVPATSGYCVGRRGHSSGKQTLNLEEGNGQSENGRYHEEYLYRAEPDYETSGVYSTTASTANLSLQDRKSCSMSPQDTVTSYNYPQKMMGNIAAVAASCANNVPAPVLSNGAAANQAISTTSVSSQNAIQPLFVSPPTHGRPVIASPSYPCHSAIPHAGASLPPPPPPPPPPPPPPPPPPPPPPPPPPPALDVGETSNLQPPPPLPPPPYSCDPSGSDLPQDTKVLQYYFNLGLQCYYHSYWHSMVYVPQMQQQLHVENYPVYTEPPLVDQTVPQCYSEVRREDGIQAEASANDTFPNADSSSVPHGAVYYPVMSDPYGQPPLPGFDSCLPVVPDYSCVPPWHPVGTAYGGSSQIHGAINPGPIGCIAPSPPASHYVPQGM
How it was run: (§1)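 Using Biotin-Ahx-Ub-VS at 0.5 µM final for 1 h, DUBs were labelled in HEK293T lysate (495 µg per sample) that had first been treated in triplicate with fragment at 200 µM or vehicle for 3 h. NeutrAvidin enrichment, LysC and trypsin digestion and diaPASEF LC-MS/MS followed. Spectronaut label-free quantities were global-median-normalised. Values are average log2 fragment/vehicle ratios by unpaired t-test, using proteins with ≥2 unique peptides.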

[2] = molecular target: ATXN3 (UniProt P54252)
How it was run: as §1

[3] = molecular target: T2, BAP1 (UniProt Q92560)
T2 sequence (whole entry): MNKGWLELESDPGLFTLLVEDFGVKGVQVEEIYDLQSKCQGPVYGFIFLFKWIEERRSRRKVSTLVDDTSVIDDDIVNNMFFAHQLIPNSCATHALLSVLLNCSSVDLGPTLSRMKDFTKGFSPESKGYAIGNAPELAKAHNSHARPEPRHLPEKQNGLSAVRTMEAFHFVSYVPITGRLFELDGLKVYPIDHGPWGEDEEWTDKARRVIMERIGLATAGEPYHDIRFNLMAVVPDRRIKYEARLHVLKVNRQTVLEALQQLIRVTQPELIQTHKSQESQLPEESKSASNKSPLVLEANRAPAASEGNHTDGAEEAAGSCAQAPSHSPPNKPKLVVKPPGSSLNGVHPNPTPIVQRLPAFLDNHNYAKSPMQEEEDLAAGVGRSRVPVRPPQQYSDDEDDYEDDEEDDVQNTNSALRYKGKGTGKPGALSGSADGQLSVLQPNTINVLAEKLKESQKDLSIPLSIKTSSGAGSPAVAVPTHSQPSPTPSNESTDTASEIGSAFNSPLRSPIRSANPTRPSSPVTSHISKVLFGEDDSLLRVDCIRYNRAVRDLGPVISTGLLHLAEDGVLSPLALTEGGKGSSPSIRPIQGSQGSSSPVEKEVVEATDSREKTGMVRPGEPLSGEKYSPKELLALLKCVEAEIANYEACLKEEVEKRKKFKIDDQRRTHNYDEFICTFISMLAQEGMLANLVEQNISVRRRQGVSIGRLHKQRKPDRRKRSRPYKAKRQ
How it was run: as §1

[4] = molecular target: EIF3F (UniProt O00303)
How it was run: as §1

[5] = molecular target: EIF3H (UniProt O15372)
How it was run: as §1

[6] = molecular target: T3, FAM105A (UniProt Q9NUU6)
T3 sequence (whole entry): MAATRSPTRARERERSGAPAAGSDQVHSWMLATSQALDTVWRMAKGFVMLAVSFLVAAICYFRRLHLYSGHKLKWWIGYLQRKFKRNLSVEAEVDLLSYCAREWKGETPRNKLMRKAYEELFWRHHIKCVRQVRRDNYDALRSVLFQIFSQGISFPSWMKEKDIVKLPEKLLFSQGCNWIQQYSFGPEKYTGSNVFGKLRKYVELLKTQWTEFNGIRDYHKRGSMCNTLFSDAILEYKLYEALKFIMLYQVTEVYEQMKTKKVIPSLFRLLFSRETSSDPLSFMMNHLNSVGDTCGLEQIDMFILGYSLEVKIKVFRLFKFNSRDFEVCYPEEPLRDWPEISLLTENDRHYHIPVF
How it was run: as §1

[7] = molecular target: OTUB1 (UniProt Q96FW1)
How it was run: as §1

[8] = molecular target: T4, OTUD4 (UniProt Q01804)
T4 sequence (whole entry): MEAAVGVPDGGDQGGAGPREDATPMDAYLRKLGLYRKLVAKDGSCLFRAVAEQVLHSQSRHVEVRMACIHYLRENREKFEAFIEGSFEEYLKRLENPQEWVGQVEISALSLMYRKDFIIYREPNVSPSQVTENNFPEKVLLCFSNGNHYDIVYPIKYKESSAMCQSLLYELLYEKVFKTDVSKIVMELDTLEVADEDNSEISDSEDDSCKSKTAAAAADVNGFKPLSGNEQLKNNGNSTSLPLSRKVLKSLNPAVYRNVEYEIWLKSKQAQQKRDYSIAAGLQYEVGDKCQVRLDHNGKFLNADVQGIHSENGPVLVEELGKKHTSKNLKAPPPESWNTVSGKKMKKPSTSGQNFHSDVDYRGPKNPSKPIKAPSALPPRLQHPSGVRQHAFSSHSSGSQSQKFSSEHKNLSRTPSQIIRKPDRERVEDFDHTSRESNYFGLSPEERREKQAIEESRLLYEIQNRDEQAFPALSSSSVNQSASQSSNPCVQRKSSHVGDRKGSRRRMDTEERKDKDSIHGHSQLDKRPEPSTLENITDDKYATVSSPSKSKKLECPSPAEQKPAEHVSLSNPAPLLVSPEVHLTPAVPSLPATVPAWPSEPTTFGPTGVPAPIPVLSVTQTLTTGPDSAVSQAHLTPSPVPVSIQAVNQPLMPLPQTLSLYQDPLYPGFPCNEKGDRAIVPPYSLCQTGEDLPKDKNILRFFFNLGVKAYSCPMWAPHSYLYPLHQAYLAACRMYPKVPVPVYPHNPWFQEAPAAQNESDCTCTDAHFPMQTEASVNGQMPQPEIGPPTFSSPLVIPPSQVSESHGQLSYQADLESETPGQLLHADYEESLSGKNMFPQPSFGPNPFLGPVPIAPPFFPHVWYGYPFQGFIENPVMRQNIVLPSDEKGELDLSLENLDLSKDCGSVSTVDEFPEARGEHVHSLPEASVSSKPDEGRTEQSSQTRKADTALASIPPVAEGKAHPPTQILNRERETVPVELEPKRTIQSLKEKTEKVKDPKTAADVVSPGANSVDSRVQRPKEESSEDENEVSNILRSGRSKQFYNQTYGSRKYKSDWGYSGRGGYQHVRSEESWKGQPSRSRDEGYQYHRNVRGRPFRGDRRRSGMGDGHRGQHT
How it was run: as §1

[9] = molecular target: T5, OTUD5 (UniProt Q96G74)
T5 sequence (whole entry): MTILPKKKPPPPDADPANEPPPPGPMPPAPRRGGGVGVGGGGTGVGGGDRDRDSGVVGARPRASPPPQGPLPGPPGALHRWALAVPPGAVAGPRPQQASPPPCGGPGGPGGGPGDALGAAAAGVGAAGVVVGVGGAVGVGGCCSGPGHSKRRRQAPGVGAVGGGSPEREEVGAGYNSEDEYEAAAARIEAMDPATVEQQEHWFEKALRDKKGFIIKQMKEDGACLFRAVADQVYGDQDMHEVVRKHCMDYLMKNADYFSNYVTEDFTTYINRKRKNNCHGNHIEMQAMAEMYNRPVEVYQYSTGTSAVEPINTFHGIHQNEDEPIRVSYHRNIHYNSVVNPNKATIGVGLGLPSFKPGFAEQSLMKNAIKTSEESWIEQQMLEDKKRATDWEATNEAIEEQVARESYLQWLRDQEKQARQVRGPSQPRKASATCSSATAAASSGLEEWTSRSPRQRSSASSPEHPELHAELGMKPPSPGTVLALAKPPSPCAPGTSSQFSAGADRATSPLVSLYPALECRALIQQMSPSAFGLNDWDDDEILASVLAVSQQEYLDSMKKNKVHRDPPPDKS
How it was run: as §1

Measured: log2 ratio of Biotin-Ahx-Ub-VS probe labelling

Sequence of OTUB1 (Q96FW1 whole entry): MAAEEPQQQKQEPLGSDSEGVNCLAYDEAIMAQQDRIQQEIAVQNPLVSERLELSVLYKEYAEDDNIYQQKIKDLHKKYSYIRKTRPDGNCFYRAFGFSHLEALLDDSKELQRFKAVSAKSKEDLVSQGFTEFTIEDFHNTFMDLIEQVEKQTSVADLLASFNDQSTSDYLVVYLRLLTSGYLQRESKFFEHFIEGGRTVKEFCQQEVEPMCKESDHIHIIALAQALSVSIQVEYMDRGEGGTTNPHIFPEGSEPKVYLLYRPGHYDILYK
Sequence of EIF3F (O00303 whole entry): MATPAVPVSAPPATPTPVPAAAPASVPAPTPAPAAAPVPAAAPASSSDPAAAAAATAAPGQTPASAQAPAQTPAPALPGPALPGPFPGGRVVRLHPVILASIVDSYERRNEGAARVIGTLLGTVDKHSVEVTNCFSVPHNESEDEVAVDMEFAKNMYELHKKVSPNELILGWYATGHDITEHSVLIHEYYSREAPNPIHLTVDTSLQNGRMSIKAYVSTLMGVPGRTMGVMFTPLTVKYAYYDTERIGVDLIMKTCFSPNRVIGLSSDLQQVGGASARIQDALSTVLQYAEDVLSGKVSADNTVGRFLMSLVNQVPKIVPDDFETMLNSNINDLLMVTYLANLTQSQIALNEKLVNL
Sequence of ATXN3 (P54252 whole entry): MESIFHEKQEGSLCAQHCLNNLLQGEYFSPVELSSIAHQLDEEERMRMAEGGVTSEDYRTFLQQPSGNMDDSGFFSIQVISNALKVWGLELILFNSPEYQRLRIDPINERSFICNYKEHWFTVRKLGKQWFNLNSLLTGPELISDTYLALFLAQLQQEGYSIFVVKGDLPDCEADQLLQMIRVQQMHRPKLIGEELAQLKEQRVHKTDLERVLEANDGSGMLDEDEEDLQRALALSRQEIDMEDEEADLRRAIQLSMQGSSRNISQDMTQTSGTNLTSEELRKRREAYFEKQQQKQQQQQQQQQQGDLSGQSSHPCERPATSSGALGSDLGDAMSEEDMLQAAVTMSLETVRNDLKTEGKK
Sequence of EIF3H (O15372 whole entry): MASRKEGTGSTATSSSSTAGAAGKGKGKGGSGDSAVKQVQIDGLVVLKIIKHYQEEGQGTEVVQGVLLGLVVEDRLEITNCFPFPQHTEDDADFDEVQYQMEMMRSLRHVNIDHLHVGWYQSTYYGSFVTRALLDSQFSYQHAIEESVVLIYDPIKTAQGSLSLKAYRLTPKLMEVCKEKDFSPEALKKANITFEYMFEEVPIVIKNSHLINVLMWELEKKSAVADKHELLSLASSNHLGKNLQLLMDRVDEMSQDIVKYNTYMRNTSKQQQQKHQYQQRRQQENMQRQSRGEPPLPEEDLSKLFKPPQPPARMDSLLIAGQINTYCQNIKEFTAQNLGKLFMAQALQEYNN

Cc1cc(C2CCCN2C(=O)CCl)nn1C.Cl (centres undefined)
inactive: [1] 0.0249 | [2] -0.374 | [3] -0.0558 | [4] -0.11 | [5] -0.0784 | [6] 0.201 | [7] -0.0124 | [8] -0.0857 | [9] -0.157
